Screening results from PubChem.
Lmaj promast: inhibitors of Leishmania major promastigote growth | Leishmania major promastigotes, resazurin fluorescence viability | inhibition, % at 10 µM | 200,000 tested, 9% active | AID 1063; in the data active means inhibition above about 50%;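 further: promastigotes grown with compound for 44 hours at 28 °C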
KCC2 mod: KCC2 (human) Cl- transport modulation; Q9H2X9; KCC2 cells, thallium flux FluoZin-2 fluorescence; 190,000 tested, 2.2% active; B-score of Tl+ flux slope (higher = more flux/activation; lower = inhibition) at 10 µM;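 active means thallium flux slope and its plate-corrected score both differing from the plate sample mean at a set confidence after two filtering rounds, in either direction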;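 further: slope of fluorescence scaled to starting intensity during 10 to 20 s after thallium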
WT yeast gro inh: growth inhibition of WT yeast, mitochondrial fusion screen. AID 1362. mitochondrial fusion phenotypic screen, WT strain. inhibition, % at 10 µM. 190,000 tested, 2.1% active; in the data active means inhibition above about 58%; tested in S. cerevisiae
ROMK primary: modulates human ROMK potassium channel activity. P48048. B-score at 10 µM. 130,000 tested, 2% active. Tet-inducible ROMK, thallium flux fluorescence; actives lie on both sides. AID 1918;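 active means signal ratio slope over the read window, or its plate-corrected B-score, at least 3 SD from the plate mean, either direction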;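 further: B-score of the F/F0 ratio slope over 7 to 12 s after thallium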
Target sequence (P48048 whole entry, looked up): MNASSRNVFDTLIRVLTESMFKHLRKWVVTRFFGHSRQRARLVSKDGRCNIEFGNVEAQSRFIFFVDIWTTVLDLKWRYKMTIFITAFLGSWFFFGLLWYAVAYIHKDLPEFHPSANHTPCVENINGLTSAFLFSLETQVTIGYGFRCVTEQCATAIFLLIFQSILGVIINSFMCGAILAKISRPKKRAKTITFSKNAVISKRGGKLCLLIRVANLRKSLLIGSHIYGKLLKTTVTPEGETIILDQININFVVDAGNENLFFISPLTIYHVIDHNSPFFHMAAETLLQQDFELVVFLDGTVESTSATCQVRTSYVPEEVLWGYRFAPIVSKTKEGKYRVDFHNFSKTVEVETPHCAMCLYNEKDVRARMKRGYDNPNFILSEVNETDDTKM
Calpain2 inh: blocks pig calpain II enzyme activity. purified calpain II, fluorogenic peptide substrate, 30 min. inhibition, % at 16 µM. 220,000 tested, 0.37% active. AID 1236;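 active means inhibition above about 50%, limit read from the data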
Numbers stand for hits; 0 = inactive; - = no result shown. The list is not random: actives were taken first. Their share in the collection is about 12%.

SMILES	Lmaj promast	KCC2 mod	WT yeast gro inh	ROMK primary	Calpain2 inh
O=C(/C=C/c1ccc(F)cc1)c1ccc(N2CCOCC2)cc1	-	0	-	-	0
N#Cc1ccc(OCCOCCNC2CCCC2)cc1	81.4	0	0	0	0
CSc1ccc(NC(=O)CC(C)=O)cc1	0	0	0	-	0
COc1cccc(OC)c1C(=O)NC(C)C12CC3CC(CC(C3)C1)C2 (stereo not given)	0	-	61.5	0	0
COc1ccccc1NC(=O)CN1CCN(CC(=O)Nc2ccc3c(c2)OCCO3)CC1	55.4	0	0	-	0
CCOCCCNCc1cn(-c2ccc(F)cc2F)nc1-c1ccccc1C	0	0	0	0	0
CN(Cc1ccccc1)CC(O)COc1ccc(CNCc2cccnc2)cc1 (stereo not given)	80.9	-	0	0	0
Cc1ccc(NC(=O)c2ccc(NCCc3ccccc3)c([N+](=O)[O-])c2)cc1F	89	0	0	0	0
COc1cccc(CNc2nc(-c3cccnc3)nc3ccccc23)c1	76	0	0	-	0
Cc1cccc(NC(=O)c2cc(NC(=O)c3ccco3)ccc2Cl)n1	85	0	0	-	0
CCS(=O)(=O)c1ccc2c(c1)N(S(C)(=O)=O)CC(C(=O)NN)O2 (stereo not given)	0	0	0	0	0
CC(C)CNc1nnnc2c1sc1nc(N3CCOCC3)c3c(c12)CC(C)(C)SC3	0	0	0	-	0
Cc1ccc(C2=NN(C(=O)CCl)C(c3cccs3)C2)o1 (stereo not given)	90	0	0	-	0
O=C(CNc1ccc(Br)cc1)c1ccccc1	0	0	0	-	0
CCC(NS(=O)(=O)c1cn(C)nc1C)c1ccccc1 (stereo not given)	0	0	0	0	0
COc1cc(C2SCC(=O)N2c2nnc(C34CC5CC(CC(C5)C3)C4)s2)cc(OC)c1OC (stereo not given)	0	-	0	-	0
COc1ccccc1N(CC(O)Cn1c2ccccc2c2ccccc21)S(=O)(=O)c1ccccc1 (stereo not given)	54	0	0	0	0
COc1cccc(CNCCO)c1OCc1ccc(Cl)cc1	0	0	0	0	0
COc1ccc(C(C(=O)OC(C)CN(C)C)c2ccccc2)cc1 (stereo not given)	0	0	0	-	0
COc1cccc(C(=O)Nc2ccc(N3CCN(Cc4ccccc4)CC3)cc2)c1	0	-	0	0	0
CCOc1ccc(S(=O)(=O)NCc2ccc(C)cc2)c2cccnc12	98	0	0	0	0
O=C(NCc1ccc2c(c1)OCO2)C1CCCN1C(=O)Nc1cccc(Cl)c1 (stereo not given)	99	-	0	-	0
CCn1c(C)nc2cc(C(=O)N/N=C/c3ccc(OC)c(O)c3)ccc21	63	0	0	-	0
Cc1ccc(N2CC(C(=O)Nc3nnc(SCC(=O)Nc4nc(C)cs4)s3)CC2=O)cc1 (stereo not given)	0	0	0	-	0
Cc1ccc(Cn2c(SCC(=O)N3CC(=O)Nc4ccccc43)nc3ccccc3c2=O)cc1	0	0	0	0	0
SMILES	Lmaj promast	KCC2 mod	WT yeast gro inh	ROMK primary	Calpain2 inh
Cc1ccccc1-c1noc(-c2ccccc2C(=O)NCC2CCCO2)n1 (stereo not given)	-	0	-	0	0
Cc1cc(C2=NNC(=NC3CC3)SC2)c(C)n1-c1ccccc1	0	0	0	0	0
Fc1ccc(C(c2nnnn2C2CCCC2)N2CCN(Cc3ccccc3)CC2)cc1 (stereo not given)	0	0	0	-	0
COc1ccc2[nH]c(C)c(CCN(Cc3cccs3)C(=S)Nc3cccc(F)c3)c2c1	50	-	0	-	0
COc1ccc(C(O)C(CN2CCOCC2)c2ccccc2)cc1 (stereo not given)	89	-	0	0	0
COc1cc(OC)nc(-n2ncc(Br)c(Br)c2=O)n1	100.3	0	0	0	0
Cc1cc(OCCOCCN2CCCC2)ccc1C(C)C	100	0	0	0	0
Cc1nn(C)cc1CNCc1ccc(OCC(O)CN(C)Cc2ccccc2)cc1 (stereo not given)	86.5	-	0	0	0
COc1ccc(N2CCN(C(=O)c3ccc(Cn4c(=S)[nH]c5ccc(N6CCOCC6)cc5c4=O)cc3)CC2)cc1	91	0	0	0	0
CC1C/C(=C\c2cccnc2)C(=O)/C(=C/c2cccnc2)C1 (stereo not given)	100.3	0	0	-6.13	0
CC(=O)Nc1cccc(NC(=O)C(=O)c2cn(CC(=O)N3CCCCC3)c3ccccc23)c1	0	0	0	0	0
Cc1c(C(=O)NC(=S)Nc2ccccc2N2CCCC2)cccc1[N+](=O)[O-]	87	13	0	0	0
CCC1CSC(Nc2ccc(C(=O)/C=C/c3ccc(OC)c(OC)c3)cc2)=N1 (stereo not given)	96.3	0	64.2	0	0
COc1ccc(-n2cnnc2SCC(=O)Nc2cccc(S(=O)(=O)N3CCCCC3)c2)cc1	0	0	0	0	0
Cc1ccc(S(=O)(=O)NN=C2CCN(Cc3ccccc3)CC2)cc1	0	0	0	0	0
COc1ccc(C(CC(=O)c2ccc(C)cc2)C(C#N)C#N)cc1OC (stereo not given)	89.5	0	0	0	0
Cc1ccc(C)c(Nc2ncnc(N)c2[N+](=O)[O-])c1	61.0	0	0	-	0
Cn1c(/C=C/c2ccccc2)nc2ccccc21	0	0	67	0	0
CC1(CCl)N([O-])C2=C(CCCC2)[N+]1=O (stereo not given)	-	0	-	-	0
Cc1cc(NC2CCCCC2)nc(NCc2ccccc2)n1	97.1	0	0	0	0
COc1cc(C2C3=C(CC(C)(C)CC3=O)N(C)C(=O)N2C)cc(OC)c1OC (stereo not given)	0	-	0	0	0
CCOc1ccc(NC(=O)c2cc3cc4ccc(C)cc4nc3o2)cc1	0	0	0	0	0
O=c1c2cc(N3CCOCC3)ccc2[nH]c(=S)n1CCCN1CCCCCC1	0	0	0	0	0
COc1ccc(/C(C)=N/NC(=O)c2ccccc2N)cc1	0	0	0	0	0
COc1ccc(OCC#CCN2CC(C)OC(C)C2)cc1 (stereo not given)	57	0	0	0	0
SMILES	Lmaj promast	KCC2 mod	WT yeast gro inh	ROMK primary	Calpain2 inh
O=C(c1ccccc1)c1ccccc1N/C=C/c1nnnn1-c1ccccc1	53.8	0	0	-	0
O=C(Nc1ccc2sccc2c1)c1cccc(N2C(=O)CCC2=O)c1	0	0	0	-	0
COc1ccc(S(=O)(=O)N2CCN(C3Cc4ccccc4C3)CC2)cc1	97	0	0	-	0
COc1cc(Cl)c(S(=O)(=O)NCc2ccccn2)cc1Cl	0	-	0	0	0
COc1cccc(C2CC(c3cccc(Br)c3)n3nc(N)nc3N2)c1 (stereo not given)	75	0	0	-	0
O=S(=O)(Nc1ncccn1)c1ccc(NC(=S)Nc2ccccc2Cl)cc1	-	0	-	-	0
CCN1C(=O)c2cccc3c(S(=O)(=O)NCc4cccnc4)ccc1c23	70.4	0	0	0	0
COc1ccc(NC(=O)C2CCCN(S(=O)(=O)c3c(C)[nH]c(=O)[nH]c3=O)C2)cc1Cl (stereo not given)	0	0	0	0	0
Cc1ccc(Cl)cc1N1CCN(S(=O)(=O)c2ccc3[nH]c(=O)c(=O)[nH]c3c2)CC1	0	0	0	0	0
O=S(=O)(Oc1ccccc1/C=N/n1cnnc1)c1ccccc1	0	0	0	0	0
COC(=O)C(C(=O)OC)C(C[N+](=O)[O-])c1ccc(OC)c(OC)c1 (stereo not given)	99.9	0	0	0	0
